Data reported in PubChem BioAssay AID1851 (National Center for Advancing Translational Sciences (NCATS), 2009).
Values joined by “and” are separate entries in the source; they are usually repeats but may differ in a detail not shown here. Equal values may be shown once. The campaign covered roughly 16,000 compounds. About 5,800 (36%) were called active. Another 23% or so got no clear call; they are omitted. The list shows a part of the results. A number with no mark means an inactive call. Calls follow the shape of the dose curve; as a rule, active = well fitted curve in the direction sought with a large enough effect; inconclusive = small, poorly fitted or top-dose-only effect, or effect the other way; inactive = no such curve, though single readings can be large or run the other way.

target: Cytochrome P450 2C19 (Homo sapiens) (UniProt P33261); assay: Cytochrome panel assay with activity outcomes; details: recombinant CYP, pro-luciferin dealkylation, luminescence, p450-cyp2c19; series mostly up to 57.1 µM
% is scaled to controls: 0 for no effect and ±100 for the full control effect.

Sequence of Cytochrome P450 2C19 (Homo sapiens) (P33261 whole entry, looked up): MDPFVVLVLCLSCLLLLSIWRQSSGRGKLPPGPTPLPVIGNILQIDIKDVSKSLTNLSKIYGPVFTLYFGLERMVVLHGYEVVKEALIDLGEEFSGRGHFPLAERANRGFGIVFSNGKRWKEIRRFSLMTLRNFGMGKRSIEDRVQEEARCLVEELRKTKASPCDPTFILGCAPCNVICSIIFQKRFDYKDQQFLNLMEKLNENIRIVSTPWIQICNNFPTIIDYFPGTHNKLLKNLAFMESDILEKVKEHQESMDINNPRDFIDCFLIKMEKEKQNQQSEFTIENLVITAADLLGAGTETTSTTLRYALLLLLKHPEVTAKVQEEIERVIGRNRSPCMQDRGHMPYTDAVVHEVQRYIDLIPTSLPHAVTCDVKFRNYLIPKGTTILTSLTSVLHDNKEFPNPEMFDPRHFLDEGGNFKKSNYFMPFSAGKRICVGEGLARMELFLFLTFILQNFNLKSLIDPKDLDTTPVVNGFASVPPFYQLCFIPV

Compound | AC50 | activity, negative = inhibition
c1ccc(-c2nc(-c3cccs3)[nH]c2-c2ccccc2)cc1 | 6.31 µM (active) | 
OC[C@@H]1NC[C@@H](O)[C@@H](O)[C@H]1O | inactive | 
CCOC(=O)c1c(C)nc2c(c1-c1ccccc1)C(=O)CC(C)(C)C2 | 7.08 µM (active) | 
CCOc1ccc2c(c1)nc(SCC(=O)c1ccc(Br)s1)n2C | 0.708 µM (active) | 
Cc1c(NC(=S)N/N=C/c2ccc(O)cc2)c(=O)n(-c2ccccc2)n1C | inactive | 
CCN1C(=O)[C@@H]2[C@H]3C(=CC[C@@H]2C1=O)C1(OCCCO1)[C@H]1O[C@@H]1[C@H]3O | 1.58 µM (active) | 
CCOc1ccc(/C=C/C2=Cc3c(sc(NC(=O)CSc4n[nH]c(N)n4)c3C#N)C(C)(C)C2)cc1 | 10 µM (active) | 
CCC(=O)NNC(=O)CCC(=O)Nc1ccccc1 | inactive | 
CCc1ccc(N(C(=O)c2snc(C(N)=O)c2N)C(C(=O)NCCC(C)C)c2c[nH]c3ccccc23)cc1 (configuration not stated) | 2.24 µM (active) | 
COc1ccc(-c2ccc(N)[n+](CCCC(=O)O)n2)cc1 | inactive | 
CCCCC1CC(/C(C)=N/NC(N)=O)OC1=O (configuration not stated) | inactive | 
CN(C)S(=O)(=O)Oc1cccc(C(=O)Nc2ccccc2Cl)c1 | 2.82 µM (active) | 
O=[N+]([O-])c1cccc(-c2nc(-c3cccs3)c(-c3cccs3)[nH]2)c1 | 3.16 µM (active) | 
O=C(N/N=C/c1c(Nc2cccc(C(F)(F)F)c2)nc2ccccn2c1=O)c1ccccc1 | 7.08 µM (active) | 
COc1ccc(-c2cc(C(F)(F)F)nc(NCc3cccnc3)n2)cc1 | 2.82 µM (active) | 
Cn1c(=O)cc(OCCCC(=O)N2CCN(c3ccccc3)CC2)c2ccccc21 | 1.26 µM (active) | 
CC(C)NC(=O)N1CCCC2(CCN(S(=O)(=O)c3ccccc3)CC2)C1 | inactive | 
CCCc1c(OCCCOc2ccc(OCC(=O)O)cc2)ccc(C(C)=O)c1O | inactive | 
CCOC(=O)c1sc(=S)n(-c2cccc(C(F)(F)F)c2)c1SC | 1.26 µM (active) | 
CCN(CC)c1ccc(/C=C/c2nc3ccccc3s2)cc1 | 2 µM (active) | 
Fc1cccc(C2NC(=S)NC3=C2N2CCC3CC2)c1 (configuration not stated) | inactive | 
O=P(O)(O)O[C@@H]1O[C@H](CO)[C@@H](O)[C@H](O)[C@@H]1O |  | 38.5% [at 11.4 µM]
CCSc1ncnc2c1sc1nc(-c3ccco3)c3c(c12)CC(C)(C)OC3 | inactive | 

Compound | AC50 | activity, negative = inhibition
CC(C)OC(=O)c1cccc(C(=O)Oc2ccc(Br)cc2)n1 | inactive | 
Cc1cccc(CNc2ncncc2-c2ccccc2C)c1 | 1 µM (active) | 
Cc1ccc(C)c(C(=N)c2ccccc2Cc2ccccc2)c1 | 1 µM (active) | 
CNc1c2c(nn1C)CCCC2 | inactive | 
O=C(CCc1nc(-c2ccccc2)no1)NCCc1ccccc1 | 5.01 µM (active) | 
Cn1cccc1C(=O)N1CCC2(CC1)CN(c1ccccn1)C2 | inactive | 
O=[N+]([O-])c1ccc(C=Nc2ccc(Cl)cc2Cl)s1 | 7.08 µM (active) | 
S=C(Nc1ccc2c(c1)Cc1ccccc1-2)Nc1ccc2c(c1)Cc1ccccc1-2 |  | -8.36% [at 11.4 µM]
COc1cccc(-c2nc(N(C)Cc3ccco3)c3ccccc3n2)c1 | 20 µM (active) | 
COC(=O)C(CCSC)NC(=O)c1cccc([N+](=O)[O-])c1 (configuration not stated) | 14.1 µM (active) | 
COc1cc(C(=O)Nc2cc(C(F)(F)F)ccc2Cl)cc(OC)c1OC | 22.4 µM (active) | 
O=C(c1ccncc1)N1CCC2(CCCN(Cc3ccccc3)C2)CC1 | inactive | 
Cc1cccc(CSc2cccc3cccnc23)c1 | 2.24 µM (active) | 
O=C(CCCNS(=O)(=O)c1cccc2nsnc12)NCCc1ccccc1 | 6.31 µM (active) | 
N[C@@H](C(=O)O)c1ccc(C(=O)O)cc1 | inactive | 
O=C(NCC1CCCO1)c1nn2c(c1Cl)NC(c1ccc(F)cc1)CC2C(F)(F)F (configuration not stated) | inactive | 
CCOC(=O)c1c(C)c(C(=O)NCCN2CCOCC2)c(C)n1CC | inactive | 
C1CCC(N=C(NC23CC4CC(CC(C4)C2)C3)N2CCOCC2)CC1 | inactive | 
Cc1ccc(OC[C@H](O)[C@H](C)NC(C)C)c2c1CCC2 | inactive | 
CC1(C)N=C(N)N=C(N)N1CCCCc1ccccc1 |  | 24% [at 11.4 µM]
COC(=O)c1ccc(Cl)c(NC(=O)c2ccc(-c3ccccc3)cc2)c1 | inactive | 
O=c1[nH]c2cc([N+](=O)[O-])c([N+](=O)[O-])cc2[nH]c1=O | inactive | 
O=C(CCN1C(=O)c2cccc3cccc(c23)C1=O)N1CCN(Cc2ccc3c(c2)OCO3)CC1 | 1.58 µM (active) | 

Compound | AC50 | activity, negative = inhibition
Cc1ccccc1NC(=S)NC(=O)c1cc(-c2ccccc2)nc2ccccc12 | 2.82 µM (active) | 
COc1cccc(/C=N/n2nnc3c(cnn3-c3ccccc3)c2=O)c1 | inactive | 
Cc1cc(C)n(CC(O)COc2ccccc2)n1 (configuration not stated) | 8.91 µM (active) | 
CCN1CCN(CCCNC(=O)C(NC(=O)C2CCC(C)CC2)C(C)C)CC1 (configuration not stated) | inactive | 
Cc1nn(C(C)C(=O)Nc2ccc(Cl)cn2)c(C)c1[N+](=O)[O-] (configuration not stated) | 3.16 µM (active) | 
C[C@@H]1c2cccc(O)c2C(O)=C2C(=O)[C@@]3(O)C(O)=C(C(N)=O)C(=O)[C@@H](N(C)C)[C@@H]3[C@@H](O)[C@@H]21 | inactive | 
O=S(=O)(C=C(c1ccccc1)c1ccccc1)c1ccccc1 | 2.82 µM (active) | 
CN1CCN(S(=O)(=O)c2cc([N+](=O)[O-])ccc2N2CCCCCC2)CC1 | 0.631 µM (active) | 
COC(=O)C1=C(C)NC(=O)NC1c1ccsc1 (configuration not stated) | inactive | 
CN1CCN(c2ncc3nc(-c4cc(F)cc(F)c4)c(=O)n(CCC#N)c3n2)CC1 | inactive | 
O=C(Nc1nnc(SCc2ccc(Cl)cc2Cl)s1)C1COc2ccccc2O1 (configuration not stated) | 2.51 µM (active) | 
NC(=S)Nc1cccc2cccnc12 | inactive | 
Cc1ccc(-n2nc3ccc(NC(=O)c4ccc5c(c4)OCO5)cc3n2)cc1 | inactive | 
CCc1ccc(OCC(=O)OC2CCS(=O)(=O)C2)cc1 (configuration not stated) | inactive | 
COc1ccccc1N1CCN(C[C@@H](O)COc2cccc3ccccc23)CC1 | 6.31 µM (active) and 7.94 µM (active) and 1.58 µM (active) | 
CC1(C)OC(=O)C(=CNc2cccc(O)c2)C(=O)O1 | inactive | 
O=C(O)[C@@H](O)[C@@H](O)[C@@H](O[C@H]1O[C@@H](CO)[C@@H](O)[C@@H](O)[C@@H]1O)[C@@H](O)CO | inactive | 
OC[C@@H]1O[C@@H](n2cnc3c(SCc4ccccc4)ncnc32)[C@@H](O)[C@H]1O |  | 1.35% [at 11.4 µM]
Cc1ccc(CNC(=O)C2CC(c3ccccc3[N+](=O)[O-])=NO2)o1 (configuration not stated) | 7.94 µM (active) | 
OC(CCCN1CCCCC1)(c1ccccc1)c1ccccc1 | inactive | 
COc1ccc2c(c1OC)C(=O)OC2[C@H]1c2c(cc3c(c2OC)OCO3)CCN1C (some centres not stated) | 2.51 µM (active) | 
Cc1nc2c(O)cccc2c(=O)[nH]1 | 0.398 µM (active) | 
CN(C)Cc1ccccc1-c1ccc2ncnc(NC3CCNCC3)c2c1 | inactive | 

Compound | AC50 | activity, negative = inhibition
C/C(CCN1CCCCc2nc(C)c(C)cc21)=N\OC[C@@H](C)[C@H](OCc1ccccc1)C(C)C |  | -22.2% [at 11.4 µM]
Cc1nn(CCc2n[nH]c(=S)n2-c2ccc(F)c(Cl)c2)c(C)c1[N+](=O)[O-] | 14.1 µM (active) | 
CC[N+](C)(CC)CCC[n+]1c(-c2ccccc2)c2cc(N)ccc2c2ccc(N)cc21 | 1.58 µM (active) | 
O=C(CSc1nc2ccccc2s1)c1sc2sc3ccccc3[n+]2c1O |  | -17.6% [at 11.4 µM]
O=c1c(-c2ccccc2)nc2cnc(N3CCOCC3)nc2n1CCc1ccccc1 | inactive | 
Cc1ccc(CN2C(=O)CCC2C(=O)NCc2cccnc2)cc1 (configuration not stated) | 22.4 µM (active) | 
CCN(CC)CCN1C(=O)c2cccc3cc(N)cc(c23)C1=O |  | 44.4% [at 11.4 µM]
N#Cc1c(Cl)cccc1-n1ccnc1 | 8.91 µM (active) | 
CC(=O)Nc1sc2c(c1CN1CCN(C)CC1)CCCC2 | 6.31 µM (active) | 
C#CCSc1nnc(-c2sc(-c3ccccc3)nc2C)n1C | 2.51 µM (active) | 
CSc1nc2ccccc2cc1/C=C(\C#N)c1ccccc1 | 11.2 µM (active) | 
COc1ccccc1-c1nc(NC2CC2)c2ccccc2n1 | inactive | 
COc1ccc(/C=C(/C#N)C(=O)NC2CCCCC2)cc1Br | inactive | 
COc1ccc(NC(=O)c2cc(S(=O)(=O)N3CCS(=O)(=O)CC3)ccc2Cl)cc1 | inactive | 
O=C(Nc1cccc(Cl)c1)N1CCN2C(=O)c3ccccc3C12c1ccccc1 (configuration not stated) | 2.24 µM (active) | 
CCC[C@@H]1C[C@@]1(CCC)C(NC(=O)OCc1ccccc1)c1ccc(-c2ccccc2)cc1 (some centres not stated) | 1.26 µM (active) | 
C=CCSc1ccsc1C(=O)O | inactive | 
CN(C)Cc1ccccc1-c1ccc2ncnc(NCc3ccccc3)c2c1 | inactive | 
Cc1ccccc1OCC(=O)Nc1sc(C(=O)Nc2cccc(C)c2C)c(C)c1C#N | inactive | 
N#Cc1ccc(C(=O)Nc2ccc(N3CCN(C(=O)c4ccco4)CC3)cc2)c(F)c1 | inactive | 
COc1cc(CNCc2cccs2)ccc1OCC(=O)NC(C)(C)C | 14.1 µM (active) | 
O=C(/C=C\NCC(=O)c1ccccc1)c1ccccc1 | 3.98 µM (active) | 
CN1CCN(c2ncncc2-c2ccccc2C(F)(F)F)CC1 | 15.8 µM (active) | 
